This note sets out measurements from PubChem BioAssay (NCI).

Compounds without any hit were thinned out: in the full panel of roughly 83,000, 20% have a hit.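 Testing used 96-well plates and a 48-hour single-concentration exposure. Example: -40 means 40% of the starting cells died.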 Unmarked numbers belong to inactive results. Active and inactive are the calls of the source. Rule for the calls: active = growth percent below 10; inactive = the rest.

Test systems include SK-MEL-2 melanoma; EKVX NSCLC; SN12C renal; UO-31 renal; TK-10 renal; ACHN renal; CAKI-1 renal; A498 renal; CCRF-CEM leukemia; MOLT-4 leukemia; SR leukemia; OVCAR-8 ovarian; OVCAR-5 ovarian; OVCAR-4 ovarian; SK-OV-3 ovarian; OVCAR-3 ovarian; HS 578T breast; NCI/ADR-RES ovarian; RPMI-8226 leukemia; IGROV1 ovarian.
What all share (test): NCI-60 one-dose screen, 48 h (100 = growth as untreated, 0 = no growth, -100 = all killed)
Details in all cases: 10 µM unless noted

Regarding `NC(C(=O)O)C(O)c1ccc(OCc2ccccc2)c(OCc2ccccc2)c1` (stereo unspecified), the growth in the assay with SK-MEL-2 melanoma was 104%; in the assay with EKVX NSCLC, 104%; with SN12C renal it was 107%; with UO-31 renal, 92.1%; in the assay with TK-10 renal it was 104%; with ACHN renal, 101%. Besides, the growth with CAKI-1 renal was 93.3%; in the assay on A498 renal it was 85.3%; in the assay with CCRF-CEM leukemia, 94.6%; in the assay on MOLT-4 leukemia it was 98.9%; in the assay with SR leukemia, 92.3%; in the assay on OVCAR-8 ovarian it was 99.6%. Also, the growth in the assay on OVCAR-5 ovarian was 101%; in the assay with OVCAR-4 ovarian, 107%; in the assay with SK-OV-3 ovarian it was 103%; in the assay on OVCAR-3 ovarian, 106%; in the assay on HS 578T breast it was 93.4%; in the assay with NCI/ADR-RES ovarian, 93.3%.
In the case of `OC1CC2c3ccccc3C1c1ccccc12` (stereo unspecified), the growth in the assay with SK-MEL-2 melanoma was 117%; in the assay with EKVX NSCLC it was 108%; in the assay on SN12C renal, 106%; in the assay with UO-31 renal, 95.7%; in the assay on TK-10 renal, 96.9%; with ACHN renal, 111%. In addition, the growth in the assay on CAKI-1 renal was 94.5%; in the assay on A498 renal, 125%; with CCRF-CEM leukemia, 104%; in the assay on MOLT-4 leukemia, 106%; with RPMI-8226 leukemia, 104%; in the assay with OVCAR-8 ovarian it was 106%. In addition, the growth in the assay on OVCAR-5 ovarian is 113%; with OVCAR-4 ovarian it was 100%; in the assay with SK-OV-3 ovarian it was 112%; in the assay on OVCAR-3 ovarian, 112%; in the assay with HS 578T breast it was 104%; in the assay on NCI/ADR-RES ovarian it was 110%.
Consider `COc1ccc(C(=O)N2CCN(C(=O)c3cc(OC)c(OC)c(OC)c3)CC2)cc1OCCCCOc1cc2c(cc1OC)C(=O)N1CCC[C@H]1C=N2`, for which the growth in the assay with SK-MEL-2 melanoma is 31.9%; in the assay on EKVX NSCLC it was 113%; in the assay with SN12C renal, 97.9%; in the assay on UO-31 renal it was 32.7%; in the assay on TK-10 renal, 157%; with ACHN renal, 105%. Further, the growth in the assay with CAKI-1 renal was 81.4%; in the assay with A498 renal, 95.5%; in the assay on CCRF-CEM leukemia, 86.4%; in the assay on MOLT-4 leukemia, 108%; in the assay with RPMI-8226 leukemia, 90.3%; in the assay on OVCAR-8 ovarian, 209%. Moreover, the growth in the assay on OVCAR-5 ovarian is 111%; in the assay on OVCAR-4 ovarian, 112%; with SK-OV-3 ovarian, 108%; in the assay with IGROV1 ovarian, -18.9% (active); in the assay on OVCAR-3 ovarian, 105%; in the assay with HS 578T breast, -24.2% (active). Besides, the growth in the assay with NCI/ADR-RES ovarian is 110%.
With `O=C1CCC(=O)N1Cc1ccccc1`, the growth with SK-MEL-2 melanoma is 95.1%; with EKVX NSCLC, 97.3%; in the assay on SN12C renal, 104%; with UO-31 renal, 98.1%; in the assay with TK-10 renal, 92.2%; with ACHN renal, 101%. Further, the growth in the assay with CAKI-1 renal is 94.2%; with A498 renal, 85.8%; with CCRF-CEM leukemia, 108%; in the assay with MOLT-4 leukemia, 101%; in the assay with RPMI-8226 leukemia, 109%; in the assay on OVCAR-8 ovarian it was 108%. Besides, the growth with OVCAR-5 ovarian is 97.7%; in the assay on OVCAR-4 ovarian it was 96.9%; in the assay on SK-OV-3 ovarian, 113%; in the assay with OVCAR-3 ovarian, 102%; in the assay with HS 578T breast, 102%; with NCI/ADR-RES ovarian it was 89.8%.
With `C=CCOc1ccc(/C(O)=C2\C(=O)C(=O)N(c3nccs3)C2c2ccccc2F)cc1` (stereo unspecified), the growth is 54% with SK-MEL-2 melanoma; 133% in the assay with EKVX NSCLC; 103% with SN12C renal; 110% in the assay on UO-31 renal; 89.1% with TK-10 renal; 79.4% with ACHN renal. Moreover, the growth is 98.7% in the assay on CAKI-1 renal; 73.8% with A498 renal; 131% with CCRF-CEM leukemia; 98.3% in the assay on MOLT-4 leukemia; 136% in the assay with RPMI-8226 leukemia; 102% in the assay with OVCAR-8 ovarian. Moreover, the growth in the assay on OVCAR-5 ovarian is 122%; in the assay with OVCAR-4 ovarian it was 81.3%; in the assay on SK-OV-3 ovarian it was 109%; in the assay on IGROV1 ovarian it was 3.7% (active); in the assay with OVCAR-3 ovarian, 93.5%; in the assay with HS 578T breast, 104%. In addition, the growth with NCI/ADR-RES ovarian was 119%.
On to `Cc1ccc(S(=O)(=O)N2CCC(C(=O)Nc3ccc(F)cc3F)CC2)cc1`, for which the growth with SK-MEL-2 melanoma was 34.2%; in the assay with EKVX NSCLC, 94.6%; in the assay on SN12C renal, 90.7%; with UO-31 renal, 37.6%; in the assay on TK-10 renal, 85.3%; with ACHN renal it was 107%. The growth with CAKI-1 renal was 97.8%; in the assay with A498 renal, 83.7%; with CCRF-CEM leukemia, 101%; in the assay on MOLT-4 leukemia, 79.2%; in the assay on RPMI-8226 leukemia it was 86.5%; in the assay with OVCAR-8 ovarian it was 97.8%. The growth is 98% in the assay with OVCAR-5 ovarian; 83.7% with OVCAR-4 ovarian; 92.3% in the assay on SK-OV-3 ovarian; -38.5% (active) with IGROV1 ovarian; 91.6% with OVCAR-3 ovarian; -32.4% (active) in the assay with HS 578T breast. Besides, the growth in the assay with NCI/ADR-RES ovarian is 95.4%.
Take `CCC(c1cccc(Br)c1)C(C(=O)O)c1ccc(OC)cc1` (stereo unspecified): the growth is 103% in the assay on SK-MEL-2 melanoma; 100% in the assay with EKVX NSCLC; 105% in the assay with SN12C renal; 90.9% with UO-31 renal; 107% in the assay on TK-10 renal; 107% with ACHN renal. Moreover, the growth is 93.2% in the assay with CAKI-1 renal; 100% in the assay with A498 renal; 110% with CCRF-CEM leukemia; 111% in the assay with MOLT-4 leukemia; 101% in the assay with RPMI-8226 leukemia; 107% in the assay on OVCAR-8 ovarian. Further, the growth in the assay on OVCAR-5 ovarian was 109%; in the assay on OVCAR-4 ovarian it was 114%; with SK-OV-3 ovarian it was 107%; with IGROV1 ovarian, 99.3%; in the assay with OVCAR-3 ovarian, 110%; in the assay with HS 578T breast it was 91.4%. In the assay on NCI/ADR-RES ovarian, the growth was 103%.
On to `CN(C)c1nc(N)c(N=O)c(N)n1`, for which the growth is 104% with SK-MEL-2 melanoma; 111% with EKVX NSCLC; 110% in the assay on SN12C renal; 101% with UO-31 renal; 110% with TK-10 renal; 109% with ACHN renal. Further, the growth is 103% with CAKI-1 renal; 76.1% with A498 renal; 112% with CCRF-CEM leukemia; 105% in the assay with MOLT-4 leukemia; 110% in the assay on RPMI-8226 leukemia; 114% with OVCAR-8 ovarian. For the same compound, the growth is 111% with OVCAR-5 ovarian; 108% with OVCAR-4 ovarian; 110% with IGROV1 ovarian; 101% in the assay with OVCAR-3 ovarian; 106% in the assay with HS 578T breast; 122% in the assay with NCI/ADR-RES ovarian.
As for `C=C1C(=O)O[C@H]2[C@H]1CC/C(COC(=O)NCc1cc(OC)c(OC)c(OC)c1)=C\CC[C@@]1(C)O[C@@H]21`, the growth with SK-MEL-2 melanoma is 73.8%; in the assay with EKVX NSCLC, 75.8%; with SN12C renal it was 47.6%; in the assay on UO-31 renal, 70.6%; in the assay with TK-10 renal it was 51.6%; in the assay with ACHN renal, 45.5%. The growth with CAKI-1 renal was 54.1%; in the assay on CCRF-CEM leukemia, 6.67% (active); in the assay on MOLT-4 leukemia, 54.1%; in the assay with SR leukemia, 4.5% (active); with RPMI-8226 leukemia, 43.6%; in the assay on OVCAR-8 ovarian, 43.9%. Further, the growth in the assay on OVCAR-5 ovarian is 85%; in the assay with OVCAR-4 ovarian it was 60.5%; in the assay on SK-OV-3 ovarian, 101%; in the assay with OVCAR-3 ovarian, 21.2%; in the assay on HS 578T breast, 71.5%; with NCI/ADR-RES ovarian, 110%.
